From the supplement of paper PMC10849652
The full data set covers some 8,800 targets. This sample favours those with a hit. About 0.5% of all pairs of compound and target were hits. A number with no mark means an inactive call.

What was measured:
Assay in all cases: log2 fold change, soluble protein after heating vs DMSO (PISA); higher = thermal stabilisation; K562 lysate, 10 uM; active = over 0.2 and 3.5 SD of the protein, either way, in both replicates (recomputed)
[1] = compound: CCN(CCCOc1ccc2c(Nc3cc(CC(=O)Nc4cccc(F)c4)[nH]n3)ncnc2c1)CCOP(=O)(O)O [barasertib]
Summary of the method: (§1)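 The values are log-two fold changes in thermal stability compared with solvent controls and come from duplicates. They were obtained by TMTpro 16plex LC-MS/MS, with channel sums equalised, on the supernatant after 21,000xg for 90 min. That supernatant came from crude K562 extract at 1 mg/mL protein treated with 10 μM compound for 30 min, heated for 3 min across 48°C-58°C, pooled and brought to 0.5% NP-40 at 4°C.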

[2] = compound: CC[C@@H]1C(=O)N(C)c2cnc(Nc3ccc(C(=O)NC4CCN(C)CC4)cc3OC)nc2N1C1CCCC1
Summary of the method: as §1

[3] = compound: CCn1cc(-c2ccnc3[nH]c(-c4cccc(CN(C)C)c4)cc23)c(-c2ccc(NC(=O)N(C)C)cc2)n1
Summary of the method: as §1

[4] = compound: CN1CCC(CNc2ccc3ncc(-c4cccc(OC(F)(F)F)c4)n3n2)CC1
Summary of the method: as §1

[5] = compound: CN1CCN(CCOc2cc(OC3CCOCC3)c3c(Nc4c(Cl)ccc5c4OCO5)ncnc3c2)CC1 [saracatinib]
Summary of the method: as §1

[6] = compound: CN1CC[C@H](c2c(O)cc(O)c3c(=O)cc(-c4ccccc4Cl)oc23)[C@H](O)C1 [alvocidib]
Summary of the method: as §1

[7] = compound: CNc1nc(-c2ccc3c(N)n[nH]c3c2)cc(N2C[C@@H](C(=O)NC3CCCCC3)CC[C@H]2C)n1
Summary of the method: as §1

[8] = compound: COC(=O)N[C@@H](C)CNc1nccc(-c2cn(C(C)C)nc2-c2cc(Cl)cc(NS(C)(=O)=O)c2F)n1 [encorafenib]
Summary of the method: as §1

[9] = compound: COC(=O)[C@H](CCSC)NC(=O)C1=C(C=C(C=C1)NC[C@H](CS)N)C2=CC=CC=C2
Summary of the method: as §1

[10] = compound: CNC(=O)C1=CC=CC=C1NC2=NC(=NC=C2Cl)NC3=C(C=C(C=C3)N4CCOCC4)OC
Summary of the method: as §1

[11] = compound: COc1cc(Nc2ncc3c(n2)-c2ccc(Cl)cc2C(c2c(F)cccc2OC)=NC3)ccc1C(=O)O [alisertib]
Summary of the method: as §1

[12] = compound: COc1cc2ncnc(Nc3ccc(F)c(Cl)c3)c2cc1OCCCN1CCOCC1 [gefitinib]
Summary of the method: as §1

[13] = compound: CCCS(=O)(=O)Nc1ccc(F)c(C(=O)c2c[nH]c3ncc(Cl)cc23)c1F
Summary of the method: as §1

[14] = compound: CC[C@@H]1C(=O)N(C)c2cnc(Nc3ccc(C(=O)N[C@H]4CC[C@H](N5CCN(CC6CC6)CC5)CC4)cc3OC)nc2N1C(C)C [volasertib]
Summary of the method: as §1

[15] = compound: CCn1c(C(=O)N(C2CC2)C2CC2)cc2c3c(ncn3C)c(Nc3cc(C)n(C)n3)nc21
Summary of the method: as §1

[16] = compound: CN1CCc2c(c3ccccc3n2Cc2ccc(C(=O)NO)cc2)C1 [Tubastatin A]
Summary of the method: as §1

[17] = compound: COc1cc2nc(-c3cc(F)ccc3O)nc(N[C@@H]3CNC[C@H]3C(C)(C)O)c2cc1OC
Summary of the method: as §1

Sequence of UniProt Q92698 (Q92698 whole entry, looked up): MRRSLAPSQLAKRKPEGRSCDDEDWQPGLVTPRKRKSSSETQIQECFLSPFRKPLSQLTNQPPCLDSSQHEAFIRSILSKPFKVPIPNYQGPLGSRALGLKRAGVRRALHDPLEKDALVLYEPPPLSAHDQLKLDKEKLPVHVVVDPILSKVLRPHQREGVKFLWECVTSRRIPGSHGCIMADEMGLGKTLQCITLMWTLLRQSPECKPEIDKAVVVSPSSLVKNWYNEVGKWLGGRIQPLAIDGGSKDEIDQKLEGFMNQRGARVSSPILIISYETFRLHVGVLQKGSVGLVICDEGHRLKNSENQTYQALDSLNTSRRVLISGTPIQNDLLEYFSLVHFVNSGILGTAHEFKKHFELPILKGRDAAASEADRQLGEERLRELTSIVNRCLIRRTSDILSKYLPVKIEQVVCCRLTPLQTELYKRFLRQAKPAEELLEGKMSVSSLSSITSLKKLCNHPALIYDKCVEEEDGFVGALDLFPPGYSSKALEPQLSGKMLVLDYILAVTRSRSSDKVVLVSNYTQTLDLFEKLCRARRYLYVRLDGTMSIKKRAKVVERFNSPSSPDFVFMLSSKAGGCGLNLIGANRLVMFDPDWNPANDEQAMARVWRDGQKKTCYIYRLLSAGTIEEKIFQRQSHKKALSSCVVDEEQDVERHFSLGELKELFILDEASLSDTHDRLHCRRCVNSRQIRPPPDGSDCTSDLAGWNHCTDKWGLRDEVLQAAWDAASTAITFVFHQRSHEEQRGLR
Sequence of UniProt Q86X10 (Q86X10 whole entry, looked up): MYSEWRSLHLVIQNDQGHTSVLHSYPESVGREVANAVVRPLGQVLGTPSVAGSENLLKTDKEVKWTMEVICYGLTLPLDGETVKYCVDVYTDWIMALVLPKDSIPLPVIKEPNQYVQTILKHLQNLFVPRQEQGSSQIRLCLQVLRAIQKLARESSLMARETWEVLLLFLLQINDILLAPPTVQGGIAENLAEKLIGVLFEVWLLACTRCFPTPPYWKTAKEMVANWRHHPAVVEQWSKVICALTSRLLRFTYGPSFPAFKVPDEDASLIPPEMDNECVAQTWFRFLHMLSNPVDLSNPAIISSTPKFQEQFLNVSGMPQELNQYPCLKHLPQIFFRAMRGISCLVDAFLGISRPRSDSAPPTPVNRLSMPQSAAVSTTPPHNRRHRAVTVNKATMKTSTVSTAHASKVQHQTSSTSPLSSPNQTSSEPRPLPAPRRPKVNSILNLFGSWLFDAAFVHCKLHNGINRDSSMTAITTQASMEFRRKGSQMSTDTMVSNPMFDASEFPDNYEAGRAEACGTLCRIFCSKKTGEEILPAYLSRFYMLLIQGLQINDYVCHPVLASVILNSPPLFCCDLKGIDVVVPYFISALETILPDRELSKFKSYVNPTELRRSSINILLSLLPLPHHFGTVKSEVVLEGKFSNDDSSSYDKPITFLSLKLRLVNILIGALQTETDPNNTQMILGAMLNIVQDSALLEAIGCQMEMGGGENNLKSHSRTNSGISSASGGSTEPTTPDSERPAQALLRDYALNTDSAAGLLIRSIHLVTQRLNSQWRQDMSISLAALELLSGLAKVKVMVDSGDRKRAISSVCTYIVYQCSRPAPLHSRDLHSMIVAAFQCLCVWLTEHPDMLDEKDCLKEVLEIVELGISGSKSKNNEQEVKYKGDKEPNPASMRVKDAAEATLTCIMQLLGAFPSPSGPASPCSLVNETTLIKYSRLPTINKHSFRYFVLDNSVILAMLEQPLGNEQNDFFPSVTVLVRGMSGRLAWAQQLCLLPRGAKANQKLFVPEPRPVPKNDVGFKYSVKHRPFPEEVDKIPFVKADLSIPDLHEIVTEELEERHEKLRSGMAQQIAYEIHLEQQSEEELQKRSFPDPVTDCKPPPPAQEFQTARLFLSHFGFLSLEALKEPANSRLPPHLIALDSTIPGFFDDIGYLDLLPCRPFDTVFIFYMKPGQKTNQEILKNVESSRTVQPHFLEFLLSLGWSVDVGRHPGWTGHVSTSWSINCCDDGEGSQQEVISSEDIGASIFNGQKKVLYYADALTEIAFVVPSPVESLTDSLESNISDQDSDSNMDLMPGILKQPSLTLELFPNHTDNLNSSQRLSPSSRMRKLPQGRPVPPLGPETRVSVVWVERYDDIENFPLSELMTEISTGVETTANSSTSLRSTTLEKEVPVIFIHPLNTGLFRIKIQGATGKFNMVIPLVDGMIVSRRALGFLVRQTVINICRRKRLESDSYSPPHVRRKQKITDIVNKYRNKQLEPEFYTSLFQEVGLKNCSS
Sequence of UniProt Q96JX3 (Q96JX3 whole entry, looked up): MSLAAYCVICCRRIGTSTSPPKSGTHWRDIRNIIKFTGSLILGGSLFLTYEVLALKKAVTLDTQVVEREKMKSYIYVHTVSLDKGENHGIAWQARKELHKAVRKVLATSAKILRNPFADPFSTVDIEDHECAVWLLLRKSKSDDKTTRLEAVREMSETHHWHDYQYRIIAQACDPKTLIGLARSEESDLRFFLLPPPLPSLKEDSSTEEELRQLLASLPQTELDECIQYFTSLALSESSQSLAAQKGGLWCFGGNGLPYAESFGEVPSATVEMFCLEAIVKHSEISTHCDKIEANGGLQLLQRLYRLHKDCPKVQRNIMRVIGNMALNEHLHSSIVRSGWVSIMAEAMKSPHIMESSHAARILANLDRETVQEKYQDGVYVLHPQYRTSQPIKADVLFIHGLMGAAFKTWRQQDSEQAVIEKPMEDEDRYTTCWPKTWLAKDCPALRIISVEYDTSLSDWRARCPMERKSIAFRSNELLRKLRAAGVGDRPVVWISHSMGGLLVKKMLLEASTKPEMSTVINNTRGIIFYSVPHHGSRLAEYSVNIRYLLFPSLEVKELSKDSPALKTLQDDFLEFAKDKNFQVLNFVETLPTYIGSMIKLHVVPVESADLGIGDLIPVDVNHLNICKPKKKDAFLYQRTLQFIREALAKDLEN

Target	log2 fold change [1]	log2 fold change [2]	log2 fold change [3]	log2 fold change [4]	log2 fold change [5]	log2 fold change [6]	log2 fold change [7]	log2 fold change [8]	log2 fold change [9]	log2 fold change [10]	log2 fold change [11]	log2 fold change [12]	log2 fold change [13]	log2 fold change [14]	log2 fold change [15]	log2 fold change [16]	log2 fold change [17]
RALGAPB isoform 3 (UniProt Q86X10)	-0.005	-0.076	-0.139	0.004	-0.343	0.161	0.064	0.073	0.107								
SERAC1 (UniProt Q96JX3)	0.142	0.1	-0.061	0.051	-0.096	0.048	0.149	-0.051	-0.003	-0.024	-0.412	-0.165					
RAD54L (UniProt Q92698)	0.012		-2.19 (active)	0.648	0.095	-0.673	-0.132			0.013	-0.022	0	-0.054	0.015	0.005	0	-0.041
